Test: CREB reporter modulators without forskolin, primary screen, cell-based, PC12, CRE-LacZ reporter, unstimulated (AID 1145)
Settings: no forskolin, luminescence, 4.5 h, higher = more signal, called active from +8 up or from −8 down

z-score, inactive:
C[N+](C)(C)CCCCNC(=O)[C@H]1C[C@H]2C(=O)N[C@@H](Cc3ccccc3)C(=O)N2[C@H]1c1ccc(O)cc1 0.143
[N-]=[N+]=NCc1ccccc1C[C@]1(C(=O)N2CCOCC2)N=C(c2ccc(OCCCO)cc2)O[C@H]1c1ccccc1N=[N+]=[N-] -0.0017
CC(=O)NCCCC[C@@H]1NC(=O)[C@@H]2C[C@H](C(=O)NCCCCN(C)C)[C@H](c3cccc(OCCO)c3)N2C1=O 0.0043
COc1ccc(C(O)C2C=CC3C(=O)N(c4ccccc4)C(=O)C3N2Nc2ccc(C(C)C)cc2)cc1OCc1ccccc1 (stereo unspecified) 1.4
[N-]=[N+]=Nc1ccccc1[C@H]1OC(c2ccc(OCCCO)cc2)=N[C@@]1(Cc1ccccc1)C(=O)O -0.0249
O=C(NCc1ccccc1)[C@@]1(Cc2ccccc2)N=C(c2ccc(OCCCO)cc2)O[C@H]1c1ccccc1 -0.183
CCOC1=C2C(CN(S(=O)(=O)c3ccc(C)cc3)C2c2ccc(C)cc2)C2C(=O)N(c3ccccc3)C(=O)C2C1 (stereo unspecified) -0.275
CCOC(=O)C[C@H]1[C@H](OC(=O)c2ccc(C(=O)c3ccccc3)cc2)[C@@H](NC(=O)c2ccc(-c3ccccc3)cc2)c2cc(OCCCO)ccc2N1C(=O)c1ccccc1 0.0035
COCCOC(=O)N1C(=O)[C@@]2(c3cc(C#Cc4ccc(OC)cc4)ccc31)[C@H](c1ccc(O)cc1)N1[C@H](c3ccccc3)[C@H](c3ccccc3)OC(=O)[C@H]1[C@@H]2C(=O)NC[C@H](O)c1ccccc1 -1.15
COc1ccc(C(=O)O[C@H]2CC[C@]3(C)C4=C(CCC3C2(C)C)[C@]2(C)CC[C@H]([C@H](C)CCCC(C)C)[C@@]2(C)CC4)cc1 (stereo partly specified) 0.131
COc1ccc(C(=O)Nc2ccc(CN3C(=O)[C@@]4(O[C@@H](CCn5cc([C@H](O)c6ccccc6)nn5)[C@H]([Si](C)(C)c5ccc(OC)cc5)[C@H]4C)c4ccccc43)cc2)cc1 2.4
O=C1c2ccccc2[C@@]2(Cc3ccccc3N(CCN3CCOCC3)C2=O)[C@H](c2ccc(CO)cc2)N1Cc1ccccc1 0.208
CC[C@@H]1C=C(C(=O)O)[C@H](c2ccco2)N1S(=O)(=O)c1ccc(C)cc1 -0.518
O=C1OCCC/C=C\[C@H]2OC34C=CCN(CCN5CCOCC5)C(=O)[C@H]3N(CCCO)C(=O)[C@@H]4C12 (stereo partly specified) -0.484
COC(=O)[C@@]1(Cc2ccccc2)[C@H]2c3cc(C(=O)N4CCCC4)n(Cc4nc5ccccc5[nH]4)c3C[C@H]2CN1C(=O)c1ccccc1 0.773
CC(C)c1ccc(NN2C(C(O)C(c3ccccc3)c3ccccc3)C=CC3C(=O)N(c4ccccc4)C(=O)C32)cc1 (stereo unspecified) -0.322
C#CCN(Cc1ccccc1Br)C(/C=C/c1ccccc1)CO (stereo unspecified) 5.19
O=C1C2C=CC(C(O)c3c(F)cccc3Cl)N(Nc3ccccc3)C2C(=O)N1c1ccccc1 (stereo unspecified) 0.0535
NC(=O)[C@@H]1[C@H]2C(=O)O[C@H](c3ccccc3)[C@H](c3ccccc3)N2[C@H](c2ccc(O)cc2)[C@@]12C(=O)Nc1ccc(C#CC3(O)CCCCCC3)cc12 0.568
CCOC(=O)C[C@H]1[C@H](OC(=O)Cc2ccc3c(c2)OCO3)[C@@H](NC(=O)c2ccc3ccccc3c2)c2cc(OCCCO)ccc2N1C(=O)c1ccccc1 4.07
CN(C)C(=O)[C@]1(Cc2ccccc2N=[N+]=[N-])N=C(c2ccc(OCCCO)cc2)O[C@@H]1c1ccccc1 0.69
COC(=O)c1c(CC[C@@H](CO)NC(=O)N[C@@H](C)Cn2cc(C3(O)CCCCC3)nn2)oc(C(C)=O)c1C(=O)OC 1.59
O=C1C2C=CC(C(O)c3ccc(F)cc3)N(Nc3ccccc3F)C2C(=O)N1c1ccccc1 (stereo unspecified) 0.433
O=C(c1ccccc1)N1Cc2ccccc2[C@@H]2OC(c3ccc(OCCCO)cc3)=N[C@]2(Cc2ccccc2)C1=O 1.35
C=C(COC)/C(=C/C[C@H](OC(=O)c1ccncc1)c1ccc(OCCO)cc1)c1cnc2ccccc2c1 6.73
COCCOC(=O)N1C(=O)[C@@]2(c3cc(C#CCNC(N)=O)ccc31)[C@H](C(=O)NC[C@H](O)c1ccccc1)[C@H]1C(=O)O[C@H](c3ccccc3)[C@H](c3ccccc3)N1[C@@H]2c1ccccc1OCCO -0.199
